# Inconclusive results are not listed. Activity calls are given as the source filed them. Calls follow the shape of the full dose curve.
# Experiment: Confirmatory qHTS for VERO E6 Cytotoxicity Assay: Counterscreen for SARS-CoV-2 CPE Assay (AID 1508605); also: nearly all actives have a fitted effect of over 60% in size
# Conditions: cell viability luminescence; series mostly up to 20 µM; activity change, negative = cytotoxic: at the top concentration
# % is scaled to controls: 0 for no effect and ±100 for the full control effect; potency is read from the fitted curve at half-maximal effect.
Structure (SMILES),Potency,"activity change, negative = cytotoxic"
O=C(c1ccc(-c2ccc(Cl)cc2)o1)N(Cc1ccccn1)c1ccc(N2CCNCC2)cc1,11.2 µM (active),–
CCC(C)CNCC(=O)N1CCC2SC=CC2C1COc1cccc(C)c1 (stereo not drawn),–,-18.4% (inactive)
CSc1ccc(C(=O)/C=C/c2cc(C)c(OC(C)(C)C(=O)O)c(C)c2)cc1,–,-15.5% [at 40 µM] (inactive)
COc1ccc2sc(NC(c3ccc(OC(F)F)cc3)c3ccc4cccnc4c3O)nc2c1 (stereo not drawn),0.708 µM (active),–
CCN(CC)CC1CCN(c2ncc3ncnc(Nc4ccc(F)c(Cl)c4)c3n2)CC1,11.2 µM (active),–
CCC(CC)COC(=O)[C@H](C)N[P@](=O)(OC[C@H]1O[C@@](C#N)(c2ccc3c(N)ncnn23)[C@H](O)[C@@H]1O)Oc1ccccc1,–,0.98% (inactive)
CCC(C)C(=O)OC12C(OC(C)=O)C(C)C3(O)C(C=C(CO)CC4(O)C(=O)C(C)=CC43)C1C2(C)C (stereo not drawn),–,-11% [at 10 µM] (inactive)
C/C=C(\C)C(=O)OC1C(C)C2(O)C3C=C(C)C(=O)C3CC(CO)=CC2C2C(C)(C)C12OC(C)=O (stereo not drawn),–,-11% [at 10 µM] (inactive)
COc1cc2nc(N3CCCCC3)nc(NC3CCN(C)CC3)c2cc1OC,10 µM (active),–
COc1ccc2c(c1)[C@]1(C[C@H]1c1ccc3c(/C=C/c4ccc(CN5C[C@@H](C)O[C@@H](C)C5)cc4)n[nH]c3c1)C(=O)N2,–,-32.8% (inactive)
CCc1ccccc1OC[C@@H](O)CN[C@H]1CCCc2ccccc21,–,-13.4% (inactive)
Fc1ccc2c(CCNCc3cccc(OCC(F)(F)C(F)F)c3)c[nH]c2c1,–,-27.3% (inactive)
COc1ccc(-c2csc(NC(=O)[C@H]3CCCCN3S(=O)(=O)c3ccc(C)cc3)n2)cc1,–,4.47% (inactive)
